Bioassay records (PubChem BioAssay)
The list is not random: actives were taken first. Their share in the collection is about 2.4%.
CHRM1 agonist: human M1 muscarinic receptor agonism; AID 588814; CHO-K1 hM1, Fluo-8 calcium fluorescence, agonist mode; 0% DMSO, 100% acetylcholine EC100; actives 0.33% (n = 360,000); activation, % at 3 µM;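 active = activation above the run's mean compound activation plus 3 SD, cut at about 16% in these data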;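 note: peak over basal fluorescence ratio within a 140 s kinetic read after compound addition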
Target sequence (P11229 whole entry, looked up): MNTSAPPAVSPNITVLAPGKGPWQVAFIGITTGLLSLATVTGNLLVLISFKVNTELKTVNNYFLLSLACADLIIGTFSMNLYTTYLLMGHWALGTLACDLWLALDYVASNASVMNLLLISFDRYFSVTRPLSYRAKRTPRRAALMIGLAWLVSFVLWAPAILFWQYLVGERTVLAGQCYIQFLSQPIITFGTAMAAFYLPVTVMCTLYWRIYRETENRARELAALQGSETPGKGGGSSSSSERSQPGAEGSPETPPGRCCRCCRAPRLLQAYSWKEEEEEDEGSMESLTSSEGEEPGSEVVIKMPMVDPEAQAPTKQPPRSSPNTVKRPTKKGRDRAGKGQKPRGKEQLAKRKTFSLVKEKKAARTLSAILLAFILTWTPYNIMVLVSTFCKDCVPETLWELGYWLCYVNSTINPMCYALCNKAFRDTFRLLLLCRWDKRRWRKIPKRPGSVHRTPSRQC
CHRM1 PAM: potentiates human M1 receptor response to acetylcholine. P11229. CHO-K1 hM1, Fluo-8 calcium fluorescence, ACh EC20; 0% = ACh EC20, 100% = maximal ACh. activation, % at 3 µM. actives 0.088% (n = 360,000). AID 588819; in the data active = activation above about 19%, passing the limit was not always enough
CHO-K1 Ca ag: counter-screen for M1 agonists: effect in parental CHO-K1 cells; actives 0.48% (n = 360,000); activation, % at 3 µM; Fluo-8 calcium fluorescence; scaled to maximal ATP response, vehicle zero; AID 602248; in the data active = activation above about 15%;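 note: untransfected CHO-K1 host cells lacking M1 receptor as counterscreen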
CHO-K1 Ca antag: nonselective inhibitor or artifact in parental CHO-K1 cells; ATP-induced calcium, Fluo-8 fluorescence; inhibition, % at 3 µM; actives 0.6% (n = 360,000); AID 602250;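 active = inhibition above a per-plate cutoff, the plate's mean sample inhibition plus 3 SD, cut at about 24% in these data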
CHRM1 antagonist: blocks human M1 muscarinic receptor. P11229. CHO-K1 hM1, Fluo-8 calcium fluorescence, ACh EC80 antagonist. inhibition, % at 3 µM. actives 1.3% (n = 360,000);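 active = percent inhibition above its own plate's cutoff, namely the mean of that plate's compound wells plus 3 SD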;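 note: peak over basal fluorescence ratio during 140 s after agonist addition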
M1 PAM parental: nonselective activator or artifact in parental CHO-K1 calcium assay. ATP EC20, Fluo-8 calcium fluorescence; 0% at ATP EC20, 100% at ATP max. activation, % at 3 µM. actives 0.02% (n = 360,000);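 active = activation above the run cutoff, the mean activation of all test compounds plus 3 SD, cut at about 40% in these data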;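 note: peak over basal fluorescence ratio in a 140 s read after ATP addition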
Hits are given with their value; n = inactive; x = no result shown.

SMILES	CHRM1 agonist	CHRM1 PAM	CHO-K1 Ca ag	CHO-K1 Ca antag	CHRM1 antagonist	M1 PAM parental
Cc1nn(C)c(C)c1NS(=O)(=O)c1c(C)n[nH]c1C	n	n	n	n	n	n
COc1ccc(CCC(=O)NCCS(=O)(=O)N2CCN(c3ccccc3OC)CC2)cc1	n	n	n	n	n	n
Nc1[nH]c(C(=O)c2ccccc2)c(-c2ccccc2Br)c1C(=O)c1ccccc1	x	x	n	n	x	42.1
Cc1cc(C)c(NC(=O)CN2C(=O)NC3(CCCCC3)C2=O)c(C)c1	n	n	n	n	n	n
CC(=O)c1sc(N/N=C\c2ccc(Br)cc2)nc1C	n	n	n	n	n	n
COc1ccc2c(n1)Sc1nc3ccccc3nc1N2	48	n	25	28	n	n
CSCCC(NC(=O)c1ccccc1Cl)C(=O)Nc1cccc(S(=O)(=O)N2CCCC2)c1 (stereo not drawn)	n	n	n	n	n	n
C=CCn1c(O)c(C(CC)=NCc2cccnc2)c(=O)[nH]c1=O	n	n	n	25.5	n	n
Fc1ccc(-[n+]2nc(Nc3ccccc3)sc2-c2c3ccccc3cc3ccccc23)cc1	19	n	n	n	n	n
COc1cccc2c1OC1(C)CC2NC(=O)N1c1cccc(C(=O)Nc2ccc3c(c2)OCCO3)c1 (stereo not drawn)	n	n	n	n	27.9	n
COC(=O)C(Cc1ccc(OC(=O)c2ccc(Cl)cc2)cc1)N1Cc2ccccc2C1=O (stereo not drawn)	n	n	n	33.8	20.9	n
CC1CCN(C(=O)CN2C(=O)c3ccccc3S2(=O)=O)CC1	n	n	n	n	n	n
COc1ccc(C(=O)N/N=C(\C)CC(=O)NC2CCCCC2)c(OC)c1	n	n	n	n	n	n
O=Nc1c(O)n(Cc2cccc(C(F)(F)F)c2)c2ccccc12	19.1	n	n	n	n	n
Cc1ccc2c(c1)nnn2C1CCN(S(=O)(=O)c2cccc(S(=O)(=O)N(C)C)c2)CC1	n	n	n	n	37	n
CCCCNc1c([N+](=O)[O-])c(=O)n(C)c2ccccc12	n	n	n	n	n	n
COC(=O)c1ccc(CN2CCCC(C(=O)Nc3cccc(-n4cccn4)c3)C2)cc1 (stereo not drawn)	38	n	n	n	41	n
CC(C)(C)OC(=O)NCCCCCNC(=O)c1nc[nH]c1C(=O)NCc1ccc(CNC(=O)OC(C)(C)C)cc1	n	n	15	n	68	n
COc1ccc(NC(=O)N2CCC(CO)(CC3CCCCO3)CC2)c(OC)c1 (stereo not drawn)	n	n	n	n	n	n
O=C(CN1C(=O)c2ccccc2S1(=O)=O)N1CCc2ccccc2C1	n	n	n	25.0	n	n
S=C(Nc1ccccc1Cl)NC1CCN(Cc2ccccc2)CC1	n	n	n	n	n	n
C[C@@]12C(=O)Nc3cc(Cl)ccc3C(=O)N1[C@H]1c3cc(Cl)ccc3OC[C@@H]1[C@@H]2c1ccccc1	n	n	n	n	n	n
CCNc1cc(O)ccc1C	n	n	n	n	n	n
O=C(NN=Cc1c(F)c(F)c(F)c(F)c1F)c1ccc(NS(=O)(=O)c2cccs2)cc1	n	n	n	n	n	n
O=C(NNC(=S)NC(=O)c1ccccc1)c1cccc([N+](=O)[O-])c1	17	n	n	n	n	n
SMILES	CHRM1 agonist	CHRM1 PAM	CHO-K1 Ca ag	CHO-K1 Ca antag	CHRM1 antagonist	M1 PAM parental
Nc1c(C(=O)Nc2nccs2)sc2nc(-c3cccs3)cc(C(F)(F)F)c12	28	n	27	38	37	n
Nc1nc(CN2CCN(c3ccccc3F)CC2)nc(Nc2ccccc2)n1	n	n	n	30.7	n	n
COCCNC(=O)CN1C(=O)CSc2ccc(S(=O)(=O)N3CCOCC3)cc21	n	n	n	n	n	n
CCc1cc(-c2n[nH]c(C)c2-c2ccccc2Cl)c(O)cc1OC	n	n	n	n	n	n
COC(=O)c1ccc(Cn2c(O)c(N=O)c3ccccc32)o1	n	n	n	n	n	n
CN(C)c1ccc2nc3c(=O)[nH]c(=O)nc-3n(CC(O)C(O)C(O)CO)c2c1 (stereo not drawn)	18	n	n	n	n	n
O=C(NC1CCN(C(=O)Nc2cccc(Cl)c2)CC1)c1ccco1	n	n	n	n	n	n
CN(C)S(=O)(=O)c1ccc(C(=O)Nc2nc(-c3cc4ccccc4o3)cs2)cc1	n	n	n	n	24	n
